Laboratory results from the supplement of paper PMC10849652.
The full data set covers some 7,900 targets. This sample favours those with a hit. About 0.6% of all pairs of compound and target were hits. A number with no mark means an inactive call.

Columns and labels:
Experiment in all cases: log2 fold change, soluble protein after heating vs DMSO (PISA); higher = thermal stabilisation; K562 cells, 10 uM, 30 min; active = over 0.2 and 3.5 SD of the protein, either way, in both replicates (recomputed)
[1] = compound: COC1=CC=C(C=C1)CN2C=CC3=C2C=C(C=C3)C(=O)NO
How it was run: (§1)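 K562 cells (2×10^6 cells/mL) were treated with 10 μM compound for 30 min, and aliquots were heated for 3 min over 48°C-58°C. Pooled aliquots were extracted in PBS with 0.5% NP-40 at 4°C, and the supernatant after 21,000xg for 90 min was measured by TMTpro 16plex LC-MS/MS with channel sums equalised. Reported thermal stability, relative to control samples and from duplicates, is a log2 fold change.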

[2] = compound: CON(C)C(=O)N1N=C(c2cc(F)ccc2F)S[C@@]1(CCCN)c1ccccc1 [filanesib]
How it was run: as §1

[3] = compound: CO[C@H]1C[C@@H]2CC[C@@H](C)[C@@](O)(O2)C(=O)C(=O)N2CCCC[C@H]2C(=O)O[C@H]([C@H](C)C[C@@H]2CC[C@H](n3cnnn3)[C@H](OC)C2)CC(=O)[C@H](C)/C=C(\C)[C@@H](O)[C@@H](OC)C(=O)[C@H](C)C[C@H](C)/C=C/C=C/C=C/1C [zotarolimus]
How it was run: as §1

[4] = compound: COc1cc(C(=O)O)ccc1NC(=O)[C@@H]1N[C@@H](CC(C)(C)C)[C@](C#N)(c2ccc(Cl)cc2F)[C@H]1c1cccc(Cl)c1F [idasanutlin]
How it was run: as §1

[5] = compound: COc1cc(Nc2ncc3c(n2)-c2ccc(Cl)cc2C(c2c(F)cccc2OC)=NC3)ccc1C(=O)O [alisertib]
How it was run: as §1

[6] = compound: COc1cc2nc(-c3cc(F)ccc3O)nc(N[C@@H]3CNC[C@H]3C(C)(C)O)c2cc1OC
How it was run: as §1

[7] = compound: COc1cc2ncnc(Nc3ccc(F)c(Cl)c3)c2cc1OCCCN1CCOCC1 [gefitinib]
How it was run: as §1

[8] = compound: COc1cccc2cc(-c3nc([C@H]4CC[C@H](C(=O)O)CC4)n4ncnc(N)c34)[nH]c12
How it was run: as §1

[9] = compound: CS(=O)(=O)CCNCc1ccc(-c2ccc3ncnc(Nc4ccc(OCc5cccc(F)c5)c(Cl)c4)c3c2)o1 [lapatinib]
How it was run: as §1

[10] = compound: CS(=O)(=O)N1CCN(Cc2cc3nc(-c4cccc5[nH]ncc45)nc(N4CCOCC4)c3s2)CC1 [pictilisib]
How it was run: as §1

Sequence of UniProt P49914 (P49914 whole entry, looked up): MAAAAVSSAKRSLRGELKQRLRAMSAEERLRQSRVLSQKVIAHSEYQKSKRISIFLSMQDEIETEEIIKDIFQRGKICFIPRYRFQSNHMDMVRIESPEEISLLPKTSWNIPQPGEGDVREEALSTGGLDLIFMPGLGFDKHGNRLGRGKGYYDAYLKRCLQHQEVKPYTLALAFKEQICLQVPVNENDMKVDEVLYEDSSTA
Sequence of UniProt Q9ULX3 (Q9ULX3 whole entry, looked up): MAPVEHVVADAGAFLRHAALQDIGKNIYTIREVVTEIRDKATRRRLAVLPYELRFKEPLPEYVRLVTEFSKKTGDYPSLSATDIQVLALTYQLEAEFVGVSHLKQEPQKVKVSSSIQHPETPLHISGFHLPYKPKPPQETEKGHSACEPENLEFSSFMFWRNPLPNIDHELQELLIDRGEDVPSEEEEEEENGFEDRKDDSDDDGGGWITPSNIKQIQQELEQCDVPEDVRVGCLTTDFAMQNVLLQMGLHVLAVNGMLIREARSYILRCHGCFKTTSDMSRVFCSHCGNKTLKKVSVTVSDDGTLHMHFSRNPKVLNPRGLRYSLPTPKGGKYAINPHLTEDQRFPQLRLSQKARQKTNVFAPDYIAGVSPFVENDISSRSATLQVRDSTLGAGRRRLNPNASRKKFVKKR
Sequence of UniProt O15118 (O15118 whole entry, looked up): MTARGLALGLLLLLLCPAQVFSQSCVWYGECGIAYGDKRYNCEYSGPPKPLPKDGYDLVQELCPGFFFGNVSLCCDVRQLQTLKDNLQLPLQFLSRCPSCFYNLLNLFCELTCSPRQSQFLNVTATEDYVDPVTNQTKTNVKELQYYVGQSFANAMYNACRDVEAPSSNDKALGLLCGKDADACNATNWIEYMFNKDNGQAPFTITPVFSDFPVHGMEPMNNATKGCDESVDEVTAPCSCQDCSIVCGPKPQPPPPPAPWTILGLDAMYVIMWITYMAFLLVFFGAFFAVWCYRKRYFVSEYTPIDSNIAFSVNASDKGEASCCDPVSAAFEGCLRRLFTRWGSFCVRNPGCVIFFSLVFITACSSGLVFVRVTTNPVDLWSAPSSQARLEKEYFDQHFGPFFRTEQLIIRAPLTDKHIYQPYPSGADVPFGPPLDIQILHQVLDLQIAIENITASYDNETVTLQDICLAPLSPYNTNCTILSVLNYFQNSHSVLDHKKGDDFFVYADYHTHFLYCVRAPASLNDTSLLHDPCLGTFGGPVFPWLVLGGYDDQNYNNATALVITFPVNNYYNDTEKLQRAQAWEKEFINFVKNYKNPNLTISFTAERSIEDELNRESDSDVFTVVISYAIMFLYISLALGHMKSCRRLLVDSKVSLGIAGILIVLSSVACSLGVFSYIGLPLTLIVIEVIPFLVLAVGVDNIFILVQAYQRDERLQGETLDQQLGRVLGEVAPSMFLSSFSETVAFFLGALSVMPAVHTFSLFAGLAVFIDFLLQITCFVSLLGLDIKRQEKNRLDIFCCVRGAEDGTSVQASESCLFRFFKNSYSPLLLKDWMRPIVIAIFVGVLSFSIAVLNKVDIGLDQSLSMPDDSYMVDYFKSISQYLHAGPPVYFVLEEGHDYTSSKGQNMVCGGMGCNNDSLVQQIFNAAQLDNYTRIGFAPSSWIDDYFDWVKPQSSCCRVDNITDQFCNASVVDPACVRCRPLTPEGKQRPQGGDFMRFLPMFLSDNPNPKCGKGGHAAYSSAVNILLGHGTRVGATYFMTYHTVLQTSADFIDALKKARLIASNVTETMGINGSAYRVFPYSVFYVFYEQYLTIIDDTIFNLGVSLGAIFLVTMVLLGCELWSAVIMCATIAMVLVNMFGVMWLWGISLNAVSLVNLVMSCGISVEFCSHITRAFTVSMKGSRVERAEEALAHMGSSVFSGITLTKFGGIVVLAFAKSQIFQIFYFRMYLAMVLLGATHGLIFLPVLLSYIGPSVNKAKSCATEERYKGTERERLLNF
Sequence of UniProt Q9BZF1 (Q9BZF1 whole entry, looked up): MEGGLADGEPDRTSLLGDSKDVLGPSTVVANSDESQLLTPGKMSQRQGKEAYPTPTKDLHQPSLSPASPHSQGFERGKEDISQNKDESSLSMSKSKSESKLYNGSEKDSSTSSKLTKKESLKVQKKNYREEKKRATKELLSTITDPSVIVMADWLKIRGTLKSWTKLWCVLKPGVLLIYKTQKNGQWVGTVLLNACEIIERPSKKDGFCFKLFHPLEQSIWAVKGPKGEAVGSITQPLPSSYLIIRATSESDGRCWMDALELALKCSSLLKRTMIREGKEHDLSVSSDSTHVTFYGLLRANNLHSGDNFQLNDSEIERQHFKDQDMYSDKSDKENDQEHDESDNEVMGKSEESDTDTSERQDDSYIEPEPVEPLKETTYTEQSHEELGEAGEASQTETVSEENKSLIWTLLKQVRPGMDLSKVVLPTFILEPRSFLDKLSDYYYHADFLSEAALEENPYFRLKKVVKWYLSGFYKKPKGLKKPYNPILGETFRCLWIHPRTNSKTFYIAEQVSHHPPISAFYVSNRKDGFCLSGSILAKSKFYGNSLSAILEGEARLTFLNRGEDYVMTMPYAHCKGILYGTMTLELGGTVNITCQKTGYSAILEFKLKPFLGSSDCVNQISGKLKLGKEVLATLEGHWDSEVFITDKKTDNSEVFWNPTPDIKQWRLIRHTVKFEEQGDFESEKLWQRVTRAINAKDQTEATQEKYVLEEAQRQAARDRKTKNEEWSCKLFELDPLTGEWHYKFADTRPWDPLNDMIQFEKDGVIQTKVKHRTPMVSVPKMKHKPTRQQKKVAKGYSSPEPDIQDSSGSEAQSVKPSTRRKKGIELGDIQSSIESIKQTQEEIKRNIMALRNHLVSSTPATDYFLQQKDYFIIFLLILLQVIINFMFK
Sequence of UniProt Q13469 (Q13469 whole entry, looked up): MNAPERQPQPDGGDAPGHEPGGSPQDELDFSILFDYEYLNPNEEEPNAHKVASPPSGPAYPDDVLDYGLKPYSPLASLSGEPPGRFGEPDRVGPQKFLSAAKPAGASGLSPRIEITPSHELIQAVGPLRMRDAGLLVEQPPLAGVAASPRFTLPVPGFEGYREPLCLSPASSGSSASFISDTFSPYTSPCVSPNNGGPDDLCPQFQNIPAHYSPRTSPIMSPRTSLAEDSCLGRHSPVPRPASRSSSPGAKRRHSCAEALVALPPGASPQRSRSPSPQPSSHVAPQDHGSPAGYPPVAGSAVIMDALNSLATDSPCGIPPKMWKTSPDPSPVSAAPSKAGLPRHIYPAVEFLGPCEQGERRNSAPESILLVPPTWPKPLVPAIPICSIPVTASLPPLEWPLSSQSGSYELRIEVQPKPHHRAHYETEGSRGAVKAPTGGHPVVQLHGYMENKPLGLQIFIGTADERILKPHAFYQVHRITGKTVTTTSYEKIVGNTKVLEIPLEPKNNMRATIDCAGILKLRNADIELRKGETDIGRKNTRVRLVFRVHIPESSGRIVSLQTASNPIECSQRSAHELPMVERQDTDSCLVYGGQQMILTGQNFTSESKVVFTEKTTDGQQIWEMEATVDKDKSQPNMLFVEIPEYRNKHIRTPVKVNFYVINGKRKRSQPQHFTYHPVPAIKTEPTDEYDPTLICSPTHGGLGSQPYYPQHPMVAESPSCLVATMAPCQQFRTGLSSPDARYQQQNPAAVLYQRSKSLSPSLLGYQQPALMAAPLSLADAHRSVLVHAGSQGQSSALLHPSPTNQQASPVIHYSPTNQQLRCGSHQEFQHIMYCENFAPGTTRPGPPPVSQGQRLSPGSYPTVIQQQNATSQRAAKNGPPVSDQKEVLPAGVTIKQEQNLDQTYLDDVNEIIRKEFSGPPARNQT
Sequence of UniProt O60361 (O60361 whole entry, looked up): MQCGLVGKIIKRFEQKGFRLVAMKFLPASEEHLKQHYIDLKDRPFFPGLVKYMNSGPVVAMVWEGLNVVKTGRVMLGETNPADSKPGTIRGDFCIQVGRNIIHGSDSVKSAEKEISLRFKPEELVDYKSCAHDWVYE
Sequence of UniProt Q13423 (Q13423 whole entry, looked up): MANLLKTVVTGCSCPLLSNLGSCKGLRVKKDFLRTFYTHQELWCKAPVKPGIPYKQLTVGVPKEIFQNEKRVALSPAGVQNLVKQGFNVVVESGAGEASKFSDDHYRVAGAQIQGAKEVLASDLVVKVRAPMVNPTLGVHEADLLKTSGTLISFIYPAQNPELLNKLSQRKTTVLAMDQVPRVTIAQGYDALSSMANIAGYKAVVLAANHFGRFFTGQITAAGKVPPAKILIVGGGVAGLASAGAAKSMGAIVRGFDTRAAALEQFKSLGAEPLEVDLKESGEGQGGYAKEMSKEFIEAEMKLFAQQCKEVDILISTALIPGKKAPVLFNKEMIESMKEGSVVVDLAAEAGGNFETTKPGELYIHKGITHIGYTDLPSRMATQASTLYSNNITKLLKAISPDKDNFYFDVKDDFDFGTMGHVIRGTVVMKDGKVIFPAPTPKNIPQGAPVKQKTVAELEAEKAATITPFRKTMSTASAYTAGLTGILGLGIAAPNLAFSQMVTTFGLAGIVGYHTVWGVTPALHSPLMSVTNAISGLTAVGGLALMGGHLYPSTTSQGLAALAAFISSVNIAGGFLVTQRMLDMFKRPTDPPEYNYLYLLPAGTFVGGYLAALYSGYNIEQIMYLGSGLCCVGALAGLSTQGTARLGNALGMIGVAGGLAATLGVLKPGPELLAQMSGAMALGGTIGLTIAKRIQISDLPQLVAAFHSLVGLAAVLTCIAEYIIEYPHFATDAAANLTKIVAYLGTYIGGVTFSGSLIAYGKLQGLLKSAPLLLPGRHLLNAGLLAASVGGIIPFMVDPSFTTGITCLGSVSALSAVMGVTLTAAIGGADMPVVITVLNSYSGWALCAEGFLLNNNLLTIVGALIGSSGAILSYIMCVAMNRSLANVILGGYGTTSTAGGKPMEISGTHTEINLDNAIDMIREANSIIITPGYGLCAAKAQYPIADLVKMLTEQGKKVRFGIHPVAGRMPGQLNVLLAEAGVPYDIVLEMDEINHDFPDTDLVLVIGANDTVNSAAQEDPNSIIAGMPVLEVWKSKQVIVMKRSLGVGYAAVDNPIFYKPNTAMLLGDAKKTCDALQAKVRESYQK

| Target | log2 fold change [1] | log2 fold change [2] | log2 fold change [3] | log2 fold change [4] | log2 fold change [5] | log2 fold change [6] | log2 fold change [7] | log2 fold change [8] | log2 fold change [9] | log2 fold change [10] |
| --- | --- | --- | --- | --- | --- | --- | --- | --- | --- | --- |
| NEK3 (UniProt P51956) | 0.058 | -0.297 | 0.217 | 0.116 | 0.074 | 0.07 | 0.086 | -0.196 | 0.061 | 0.161 |
| NPC1 (UniProt O15118) | 0.04 | -0.12 | -0.038 | 0.025 | -0.067 | 0.035 | -0.027 | 0.057 | 0.026 | 0 |
| MYH16 (UniProt Q9H6N6) | 0.886 (active) | -0.263 | -0.118 | -0.066 | 0.163 | -0.052 | -0.03 | -0.031 | 0.204 | -0.448 |
| NIPSNAP2 (UniProt O75323) | 0.074 | -0.065 | 0.008 | -0.022 | 0.003 | 0.007 | 0.045 | -0.038 | 0.224 (active) | 0.079 |
| NR2C2 isoform 2 (UniProt P49116) | 0.026 | 0.019 | 0.055 | 0.041 | -0.173 | 0.028 | -0.052 | 0.084 | -0.004 | 0.019 |
| MLX (UniProt Q9UH92) | -0.054 | 0.027 | -0.009 | -0.071 | -0.014 | 0.025 | 0.022 | 0.057 | -0.099 | 0.05 |
| PACS1 (UniProt Q6VY07) | 0.105 | 0.047 | 0.008 | -0.005 | 0.006 | 0.054 | 0.043 | 0.002 | 0.013 | 0.021 |
| MTHFS (UniProt P49914) | 0.032 | -0.023 | -0.02 | -0.006 | -0.065 | 0.041 | 0.053 | 0.052 | 0.028 | 0.016 |
| NASP (UniProt P49321) | 0.01 | -0.009 | 0.05 | -0.021 | -0.03 | 0.029 | 0.001 | -0.023 | -0.023 | 0.007 |
| NFATC2 (UniProt Q13469) | 0.015 | 0.161 | -0.084 | 0.058 | 0.147 | -0.036 | 0.031 | -0.152 | -0.001 | -0.029 |
| MSTO1 (UniProt Q9BUK6) | -0.022 | -0.078 | -0.045 | -0.08 | 0.007 | 0.024 | -0.018 | 0.025 | -0.009 | 0.021 |
| NUP205 (UniProt Q92621) | 0.015 | 0.01 | 0.009 | -0.08 | -0.014 | 0.058 | -0.011 | -0.008 | -0.03 | -0.01 |
| NTMT1 (UniProt Q9BV86) | -0.455 (active) | -0.055 | 0.091 | -0.121 | -0.043 | 0.085 | 0.062 | -0.027 | -0.001 | 0.092 |
| OTULIN (UniProt Q96BN8) | 0.022 | -0.044 | -0.024 | -0.005 | 0.086 | 0.014 | 0 | -0.045 | 0.048 | 0.023 |
| OSBPL8 (UniProt Q9BZF1) | 0.034 | 0.077 | -0.067 | -0.016 | -0.052 | -0.086 | 0.23 | -0.22 | 0.142 | -0.015 |
| NUMBL (UniProt Q9Y6R0) | -0.079 | 0.128 | -0.012 | -0.061 | -0.168 | 0.005 | 0.036 | -0.149 | 0.012 | -0.022 |

| Target | log2 fold change [1] | log2 fold change [2] | log2 fold change [3] | log2 fold change [4] | log2 fold change [5] | log2 fold change [6] | log2 fold change [7] | log2 fold change [8] | log2 fold change [9] | log2 fold change [10] |
| --- | --- | --- | --- | --- | --- | --- | --- | --- | --- | --- |
| PAFAH1B3 (UniProt Q15102) | -0.01 | -0.024 | 0.037 | -0.033 | -0.044 | 0.03 | 0.043 | 0.057 | -0.054 | 0.079 |
| NNT (UniProt Q13423) | -0.008 | -0.08 | 0.015 | -0.076 | -0.041 | 0.037 | 0.016 | 0.031 | -0.031 | -0.01 |
| MT-ND4 (UniProt P03905) | -0.021 | -0.009 | -0.069 | -0.147 | -0.02 | -0.088 | 0.003 | 0.046 | 0.013 | -0.214 |
| NCL (UniProt P19338) | -0.091 | 0.454 | 0.026 | 0.274 | -0.16 | -0.099 | -0.022 | -0.217 | 0.159 | -0.085 |
| NELFA (UniProt Q9H3P2) | 0.031 | 0.035 | -0.084 | -0.117 | 0.092 | 0.105 | 0.36 | 0.017 | -0.079 | 0.076 |
| MRPS31 (UniProt Q92665) | 0.016 | 0.029 | 0.03 | -0.202 | -0.008 | -0.025 | -0.077 | -0.016 | 0.054 | -0.005 |
| OGFR (UniProt Q9NZT2) | -0.005 | 0.048 | 0.137 | -0.042 | -0.157 | 0.023 | -0.015 | -0.152 | 0 | 0.019 |
| NCAPG (UniProt Q9BPX3) | 0.079 | -0.018 | 0.054 | -0.064 | 0.03 | 0.038 | 0.022 | -0.116 | 0 | 0.071 |
| MORC3 (UniProt Q14149) | 0.013 | -0.04 | 0.015 | 0.021 | 0.039 | 0.146 | -0.082 | 0 | -0.058 | 0.196 |
| NELFB isoform 2 (UniProt Q8WX92) | 0.01 | 0.046 | 0.019 | -0.026 | -0.007 | 0.085 | -0.006 | -0.02 | -0.029 | 0.141 |
| NME2P1 (UniProt O60361) | -0.256 | 0.058 | -0.111 | -0.367 | -0.089 | 0.122 | -0.01 | 0.084 | -0.075 | -0.041 |
| MRPS25 (UniProt P82663) | 0.066 | 0.029 | 0.053 | -0.185 | -0.038 | -0.055 | 0.058 | -0.046 | 0.08 | 0.063 |
| NCAPD2 (UniProt Q15021) | 0.025 | -0.006 | 0.061 | -0.072 | -0.005 | 0.092 | 0.029 | -0.138 | -0.024 | 0.059 |
| NUDT1 (UniProt P36639) | 0.043 | -0.06 | -0.068 | -0.169 | -0.017 | 0.11 | 0.354 | -0.046 | -0.016 | -0.01 |
| NMRAL1 (UniProt Q9HBL8) | 0.678 | -0.084 | 0.135 | -0.268 | -0.099 | 0.184 | 0.257 | 0.003 | -0.003 | 0.83 |
| NOB1 (UniProt Q9ULX3) | 0.16 | 0.001 | 0.026 | 0.068 | -0.14 | 0.044 | 0.01 | -0.13 | 0.045 | -0.042 |
